Results published in the supplement of paper PMC4466140.

Target: AgAbp1
Assay: SPOT peptide array binding signal intensity (averaged, normalized) (arbitrary units (background-subtracted, floor 0; scale differs between SH3 domains)); higher = stronger binding of the SH3 domain to the peptide
Experimental: (§1)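 GST-tagged SH3 domains from S. cerevisiae (Sc), A. gossypii (Ag), C. albicans (Ca) and S. pombe (Sp) were incubated at 10 ug/ml overnight at 4 C on cellulose SPOT membranes carrying 292 synthetic 15-mer peptides mined from the S. cerevisiae proteome (cysteines replaced by serines). Binding was detected with anti-GST antibody, HRP secondary and chemiluminescence, quantified with Genespotter, and reported as normalized spot intensities averaged over biological replicates.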

Binder | SPOT peptide array binding signal intensity
KRKRFNLLLPKPYLT | 46

Target: AgBbc1
Assay: as above
Experimental: as §1

Binder | SPOT peptide array binding signal intensity
KRKRFNLLLPKPYLT | 16.5

Target: AgBem1-D1
Assay: as above
Experimental: as §1

Binder | SPOT peptide array binding signal intensity
KRKRFNLLLPKPYLT | 136

Target: AgBzz1-D1
Assay: as above
Experimental: as §1

Binder | SPOT peptide array binding signal intensity
KRKRFNLLLPKPYLT | 33

Target: AgBzz1-D2
Assay: as above
Experimental: as §1

Binder | SPOT peptide array binding signal intensity
KRKRFNLLLPKPYLT | 19.5

Target: AgCyk3
Assay: as above
Experimental: as §1

Binder | SPOT peptide array binding signal intensity
KRKRFNLLLPKPYLT | 3

Target: AgFus1
Assay: as above
Experimental: as §1

Binder | SPOT peptide array binding signal intensity
KRKRFNLLLPKPYLT | 356

Target: AgHof1
Assay: as above
Experimental: as §1

Binder | SPOT peptide array binding signal intensity
KRKRFNLLLPKPYLT | 49.5

Target: AgHse1
Assay: as above
Experimental: as §1

Binder | SPOT peptide array binding signal intensity
KRKRFNLLLPKPYLT | 745

Target: AgLsb1
Assay: as above
Experimental: as §1

Binder | SPOT peptide array binding signal intensity
KRKRFNLLLPKPYLT | 14.5

Target: AgLsb4
Assay: as above
Experimental: as §1

Binder | SPOT peptide array binding signal intensity
KRKRFNLLLPKPYLT | 104

Target: AgMyo5
Assay: as above
Experimental: as §1

Binder | SPOT peptide array binding signal intensity
KRKRFNLLLPKPYLT | 0.75

Target: AgNbp2
Assay: as above
Experimental: as §1

Binder | SPOT peptide array binding signal intensity
KRKRFNLLLPKPYLT | 99

Target: AgRvs167
Assay: as above
Experimental: as §1

Binder | SPOT peptide array binding signal intensity
KRKRFNLLLPKPYLT | 6.17

Target: AgSho1
Assay: as above
Experimental: as §1

Binder | SPOT peptide array binding signal intensity
KRKRFNLLLPKPYLT | 58

Target: AgSla1-D1-D2
Assay: as above
Experimental: as §1

Binder | SPOT peptide array binding signal intensity
KRKRFNLLLPKPYLT | 578

Target: AgSla1-D3
Assay: as above
Experimental: as §1

Binder | SPOT peptide array binding signal intensity
KRKRFNLLLPKPYLT | 4

Target: CaAbp1-D1
Assay: as above
Experimental: as §1

Binder | SPOT peptide array binding signal intensity
KRKRFNLLLPKPYLT | 458

Target: CaAbp1-D2
Assay: as above
Experimental: as §1

Binder | SPOT peptide array binding signal intensity
KRKRFNLLLPKPYLT | 418

Target: CaBbc1
Assay: as above
Experimental: as §1

Binder | SPOT peptide array binding signal intensity
KRKRFNLLLPKPYLT | 39.5

Target: CaBem1-D1
Assay: as above
Experimental: as §1

Binder | SPOT peptide array binding signal intensity
KRKRFNLLLPKPYLT | 31

Target: CaBzz1-D1
Assay: as above
Experimental: as §1

Binder | SPOT peptide array binding signal intensity
KRKRFNLLLPKPYLT | 28

Target: CaBzz1-D2
Assay: as above
Experimental: as §1

Binder | SPOT peptide array binding signal intensity
KRKRFNLLLPKPYLT | 46.5

Target: CaCyk3
Assay: as above
Experimental: as §1

Binder | SPOT peptide array binding signal intensity
KRKRFNLLLPKPYLT | 5

Target: CaFus1
Assay: as above
Experimental: as §1

Binder | SPOT peptide array binding signal intensity
KRKRFNLLLPKPYLT | 548

Target: CaHof1
Assay: as above
Experimental: as §1

Binder | SPOT peptide array binding signal intensity
KRKRFNLLLPKPYLT | 1.5

Target: CaHse1
Assay: as above
Experimental: as §1

Binder | SPOT peptide array binding signal intensity
KRKRFNLLLPKPYLT | 25.5

Target: CaLsb1
Assay: as above
Experimental: as §1

Binder | SPOT peptide array binding signal intensity
KRKRFNLLLPKPYLT | 8

Target: CaLsb4
Assay: as above
Experimental: as §1

Binder | SPOT peptide array binding signal intensity
KRKRFNLLLPKPYLT | 43.5

Target: CaMyo5
Assay: as above
Experimental: as §1

Binder | SPOT peptide array binding signal intensity
KRKRFNLLLPKPYLT | 1

Target: CaNbp2
Assay: as above
Experimental: as §1

Binder | SPOT peptide array binding signal intensity
KRKRFNLLLPKPYLT | 192

Target: CaRvs167
Assay: as above
Experimental: as §1

Binder | SPOT peptide array binding signal intensity
KRKRFNLLLPKPYLT | 8.5

Target: CaRvs167-3
Assay: as above
Experimental: as §1

Binder | SPOT peptide array binding signal intensity
KRKRFNLLLPKPYLT | 692

Target: CaSho1
Assay: as above
Experimental: as §1

Binder | SPOT peptide array binding signal intensity
KRKRFNLLLPKPYLT | 592

Target: CaSla1-D1-D2
Assay: as above
Experimental: as §1

Binder | SPOT peptide array binding signal intensity
KRKRFNLLLPKPYLT | 1

Target: CaSla1-D3
Assay: as above
Experimental: as §1

Binder | SPOT peptide array binding signal intensity
KRKRFNLLLPKPYLT | 6.5

Target: ScAbp1
Assay: as above
Experimental: as §1

Binder | SPOT peptide array binding signal intensity
KRKRFNLLLPKPYLT | 24

Target: ScBbc1
Assay: as above
Experimental: as §1

Binder | SPOT peptide array binding signal intensity
KRKRFNLLLPKPYLT | 6

Target: ScBem1-D1
Assay: as above
Experimental: as §1

Binder | SPOT peptide array binding signal intensity
KRKRFNLLLPKPYLT | 22

Target: ScBzz1-D1
Assay: as above
Experimental: as §1

Binder | SPOT peptide array binding signal intensity
KRKRFNLLLPKPYLT | 3

Target: ScBzz1-D2
Assay: as above
Experimental: as §1

Binder | SPOT peptide array binding signal intensity
KRKRFNLLLPKPYLT | 40

Target: ScCyk3
Assay: as above
Experimental: as §1

Binder | SPOT peptide array binding signal intensity
KRKRFNLLLPKPYLT | 58

Target: ScFus1
Assay: as above
Experimental: as §1

Binder | SPOT peptide array binding signal intensity
KRKRFNLLLPKPYLT | 570

Target: ScHof1
Assay: as above
Experimental: as §1

Binder | SPOT peptide array binding signal intensity
KRKRFNLLLPKPYLT | ≤ 0

Target: ScHse1
Assay: as above
Experimental: as §1

Binder | SPOT peptide array binding signal intensity
KRKRFNLLLPKPYLT | 1210

Target: ScLsb1
Assay: as above
Experimental: as §1

Binder | SPOT peptide array binding signal intensity
KRKRFNLLLPKPYLT | 34.8

Target: ScLsb2
Assay: as above
Experimental: as §1

Binder | SPOT peptide array binding signal intensity
KRKRFNLLLPKPYLT | 8.5

Target: ScLsb3
Assay: as above
Experimental: as §1

Binder | SPOT peptide array binding signal intensity
KRKRFNLLLPKPYLT | 114

Target: ScLsb4
Assay: as above
Experimental: as §1

Binder | SPOT peptide array binding signal intensity
KRKRFNLLLPKPYLT | 10

Target: ScMyo3
Assay: as above
Experimental: as §1

Binder | SPOT peptide array binding signal intensity
KRKRFNLLLPKPYLT | 1.5

Target: ScMyo5
Assay: as above
Experimental: as §1

Binder | SPOT peptide array binding signal intensity
KRKRFNLLLPKPYLT | 0.5

Target: ScNbp2
Assay: as above
Experimental: as §1

Binder | SPOT peptide array binding signal intensity
KRKRFNLLLPKPYLT | 158

Target: ScPex13
Assay: as above
Experimental: as §1

Binder | SPOT peptide array binding signal intensity
KRKRFNLLLPKPYLT | 0.75

Target: ScRvs167
Assay: as above
Experimental: as §1

Binder | SPOT peptide array binding signal intensity
KRKRFNLLLPKPYLT | 5

Target: ScSho1
Assay: as above
Experimental: as §1

Binder | SPOT peptide array binding signal intensity
KRKRFNLLLPKPYLT | 474

Target: ScSla1-D1-D2
Assay: as above
Experimental: as §1

Binder | SPOT peptide array binding signal intensity
KRKRFNLLLPKPYLT | 96

Target: ScSla1-D3
Assay: as above
Experimental: as §1

Binder | SPOT peptide array binding signal intensity
KRKRFNLLLPKPYLT | 2.75

Target: SpAbp1-D1
Assay: as above
Experimental: as §1

Binder | SPOT peptide array binding signal intensity
KRKRFNLLLPKPYLT | 146

Target: SpBbc1
Assay: as above
Experimental: as §1

Binder | SPOT peptide array binding signal intensity
KRKRFNLLLPKPYLT | 10.8

Target: SpBzz1-D1
Assay: as above
Experimental: as §1

Binder | SPOT peptide array binding signal intensity
KRKRFNLLLPKPYLT | 94.5

Target: SpBzz1-D2
Assay: as above
Experimental: as §1

Binder | SPOT peptide array binding signal intensity
KRKRFNLLLPKPYLT | ≤ 0

Target: SpCyk3
Assay: as above
Experimental: as §1

Binder | SPOT peptide array binding signal intensity
KRKRFNLLLPKPYLT | 4

Target: SpHof1
Assay: as above
Experimental: as §1

Binder | SPOT peptide array binding signal intensity
KRKRFNLLLPKPYLT | 136

Target: SpHof1-2
Assay: as above
Experimental: as §1

Binder | SPOT peptide array binding signal intensity
KRKRFNLLLPKPYLT | 32.5

Target: SpHof1-3
Assay: as above
Experimental: as §1

Binder | SPOT peptide array binding signal intensity
KRKRFNLLLPKPYLT | 403

Target: SpHse1
Assay: as above
Experimental: as §1

Binder | SPOT peptide array binding signal intensity
KRKRFNLLLPKPYLT | 366

Target: SpLsb1
Assay: as above
Experimental: as §1

Binder | SPOT peptide array binding signal intensity
KRKRFNLLLPKPYLT | 3.75

Target: SpLsb4
Assay: as above
Experimental: as §1

Binder | SPOT peptide array binding signal intensity
KRKRFNLLLPKPYLT | 47

Target: SpMyo1
Assay: as above
Experimental: as §1

Binder | SPOT peptide array binding signal intensity
KRKRFNLLLPKPYLT | 2.5

Target: SpNbp2
Assay: as above
Experimental: as §1

Binder | SPOT peptide array binding signal intensity
KRKRFNLLLPKPYLT | 492

Target: SpPex13
Assay: as above
Experimental: as §1

Binder | SPOT peptide array binding signal intensity
KRKRFNLLLPKPYLT | 8.5

Target: SpRvs167
Assay: as above
Experimental: as §1

Binder | SPOT peptide array binding signal intensity
KRKRFNLLLPKPYLT | 12.7

Target: SpSla1-D1-D2
Assay: as above
Experimental: as §1

Binder | SPOT peptide array binding signal intensity
KRKRFNLLLPKPYLT | 3

Target: SpSla1-D3
Assay: as above
Experimental: as §1

Binder | SPOT peptide array binding signal intensity
KRKRFNLLLPKPYLT | 16.5
